SNCA viab count: cell viability loss counter-screen; Potency, µM (doses to about 57.1 µM), for inactives: top-dose activity change, negative = cytotoxicity, usual class: cytotoxic; hit rate 0.12% among 150,000; AID 1671193; HEK-293-SNCA-luc viability, GF-AFC fluorescence, 24 h;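 further: potency means the concentration at half of the fitted maximal effect; 0% = DMSO-treated cells and -100% = medium-only wells without cells; nearly all actives have a fitted effect of over 30% in size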
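Cytotoxicity counterscreen: after 24 h compound treatment of genome-edited SNCA-luciferase HEK-293 cells, live-cell protease substrate GF-AFC read by fluorescence after 30 min; activity scaled between DMSO (0%) and medium-only (-100%), curves Hill-fitted.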
KDM5B inh: inhibitors of human KDM5B histone demethylase | Q9UGL1 | AID 1347165 | Potency, µM (highest dose often 57.7 µM), usual class: inhibitors | KDM5B demethylase, FDH-coupled NADH fluorescence (FDH is formaldehyde dehydrogenase) | hit rate 2.6% among 220,000; further: potency means the concentration at half of the fitted maximal effect; 0% is about no effect; nearly all actives have a fitted effect of over 70% in size
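Compound dilutions met 200 nM (final) KDM5BΔAP for 10 min at room temperature before substrate addition. The substrate mix held 12.5 µM H3K4me3 with cofactors 25 µM α-ketoglutarate and 50 µM Fe²⁺. NADH signal gain over 30 min defined activity.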
SNCA expr inhib: SNCA gene expression inhibition; AID 1671194; HEK-293 SNCA-luciferase knock-in, luminescence, 24 h; hit rate 0.17% among 140,000; Potency, µM (top dose mostly 57.2 µM), for inactives: at the highest dose activity change, negative = inhibition, actives largely listed as inhibitors;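 further: potency means the concentration at half of the fitted maximal effect; plate controls were DMSO cells for no effect and cell-free wells for full effect; nearly all actives have a fitted effect of over 45% in size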
IP6K1 inh: IP6K1 kinase inhibition; activity change, % (series mostly up to about 58 µM); Q92551; hit rate 0.81% among 140,000; IP6K1 kinase, ADP-Glo luminescence, 2 h; active compounds read low; in the data active means activity change below about -25%; further: on the % scale 0 is the no-effect control and ±100 the full control effect
Target sequence (Q92551 whole entry, looked up): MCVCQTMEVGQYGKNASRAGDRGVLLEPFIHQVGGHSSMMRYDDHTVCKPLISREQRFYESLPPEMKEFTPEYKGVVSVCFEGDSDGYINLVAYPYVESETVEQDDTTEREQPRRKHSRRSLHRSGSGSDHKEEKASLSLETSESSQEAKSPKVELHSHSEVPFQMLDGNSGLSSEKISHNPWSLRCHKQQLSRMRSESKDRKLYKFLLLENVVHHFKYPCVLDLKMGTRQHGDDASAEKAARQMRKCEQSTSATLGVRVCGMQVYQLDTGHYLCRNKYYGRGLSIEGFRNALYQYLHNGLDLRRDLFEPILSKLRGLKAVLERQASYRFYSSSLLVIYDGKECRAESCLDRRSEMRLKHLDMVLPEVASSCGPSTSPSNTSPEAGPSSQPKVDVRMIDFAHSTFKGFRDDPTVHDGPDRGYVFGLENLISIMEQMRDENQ
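ADP-Glo luminescence measures ADP made by human IP6K1 during a 2 h RT reaction with ATP/IP6 (mix at 1.3 mM/130 uM); top library doses 57.5 and 19.1 uM final.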
Starred values were filed as active, the others as inactive; i = inactive; ? = inconclusive; / = no result given; [ ] = dose if it differs, or a comment. Shown are actives, neighbours in structure and some others; about 2.9% of the full set was active somewhere. Unless noted, the call rests on the fitted dose curve; in most records, active means well fitted curve in the direction sought with a large enough effect; inconclusive means small, poorly fitted or top-dose-only effect, or another doubt; inactive means no such curve, though single readings can be large; an effect the other way counts as inactive or inconclusive.

SMILES	SNCA viab count	KDM5B inh	SNCA expr inhib	IP6K1 inh
c1ccc(Nc2cc3c(cn2)NCCN(Cc2ccccn2)C3)cc1	-9%[87.6 µM]	35µM*	-2%[87.6 µM]	3
Cc1cccc(NC(=O)c2ccc3c(c2)CCC3)c1C	/	i	/	/
CN1CCC(N[C@H]2[C@H](O)[C@H](O)C[C@@H]2c2ccc(N3CCOCC3)nc2)CC1	8%[87.6 µM]	32µM*	15%[87.6 µM]	1
Cc1ccc(C(=O)N(CCCN)C(c2nc3cc(Cl)ccc3c(=O)n2Cc2ccccc2)C(C)C)cc1 (centres undefined)	30µM*	/	/	0
O=C(NCC12CC3CC(CC(C3)C1)C2)Nc1ccc(Cl)cc1F	/	i	/	/
COc1ccc(OC)c(NC(=O)Cn2c(-c3ccc(F)cc3)nc(C)c(CCO)c2=O)c1	12%	20µM*	-7%	-5
CCNC(=O)O[C@@H]1CO[C@H]2[C@@H]1OC[C@@H]2Nc1nccc(-c2cccs2)n1	-8%[87.6 µM]	28µM*	3%[87.6 µM]	-7
O=C1c2cnc(-c3cc(F)cc(F)c3)nc2OCCN1Cc1ccccc1	-3%[87.6 µM]	?	135%[87.6 µM]	4
Cc1ccc(C(CC(=O)N2CCCCC2)c2cn(C)c3ccccc23)cc1 (centres undefined)	-14%	?	-7%	21
O=C(NC1CCN(c2nc3ncccc3o2)CC1)C1CC1	-12%[87.6 µM]	28µM*	8%[87.6 µM]	-3
O=C(/C=C/c1cccs1)Oc1ccc(C(=O)c2ccccc2)cc1	/	i	/	/
COCCNC(=O)c1cc(NC(=O)C(C)C)cc2nc(C)ccc12	8%	25µM*	-12%	28
O=C1CCC2(CCCN(c3ncc(Cl)cc3F)C2)CN1Cc1cccnc1 (centres undefined)	11%	28µM*	-4%	1
Cc1ccccc1CC(=O)NCc1nnc2cc(-c3nc(C4CC4)no3)ccn12	?	28µM*	114%	-7
O=C(CSc1nnc(C2CC2)n1C1CC1)Nc1ccc(Cl)c(S(=O)(=O)N2CCCCC2)c1	/	i	/	/
Cc1ccc(CC(=O)N(CC#N)c2ccccc2)s1	/	i	/	/
N#Cc1cccc(-c2cn3c(n2)N(C(=O)C2CCC2)CCC3)c1	-6%	22µM*	40%	12
Cc1cc(C)n(CC(=O)N2CCC(N3C(=O)C4(CCCCC4)C3c3ccccc3)CC2)n1 (centres undefined)	-5%[12.5 µM]	i	4%	-9
CCOc1ccc(/C=C/c2nc3ccccc3n2S(=O)(=O)c2cccc(Cl)c2)cc1	-10%	i	-94%	-31*
N#Cc1cccc(-c2cn3c(n2)N(C(=O)c2ccoc2)CCC3)c1	-11%	25µM*	18%	4
CN(C)c1ccc(-c2noc([C@@H]3CCCN3Cc3cnc4ccccc4c3)n2)cn1	-20%[87.6 µM]	28µM*	-39%[87.6 µM]	18
CC(c1cc2ccccc2o1)N(C)S(=O)(=O)c1ccccc1 (centres undefined)	/	i	/	/
CN1CCN(Cc2ccc(-c3cnc4c(OCc5ccccc5)nccn34)cc2)CC1	-14%[87.6 µM]	32µM*	26%[87.6 µM]	-1
COc1ccc(Cn2cc(C(C(=O)O)N(C)Cc3nnc(C)o3)cn2)cc1 (centres undefined)	3%	?	-10%	3
O=C(NCC1CC1)c1nc2c(o1)CCN(Cc1ccc(F)cc1F)CC2	0%[87.6 µM]	i	-24%[87.6 µM]	8
SMILES	SNCA viab count	KDM5B inh	SNCA expr inhib	IP6K1 inh
COc1ccc(COC(=O)C2=C(C)NC3=C(C(=O)CCC3)C2c2cccc(Cl)c2)cc1 (centres undefined)	/	i	/	/
Cc1ccc(-c2ccc3c(n2)CN(C)C(=O)CO3)cc1	4%[87.6 µM]	i	90%[87.6 µM]	-10
COC(=O)c1ccc(COC(=O)c2ccc3ccccc3n2)o1	/	i	/	/
CC(C)Cc1nc2nccc(-c3ccco3)n2n1	-3%	25µM*	-3%	6
COc1ccc(/C=C/c2ccc3c(c2)C(=O)N2C[C@@H](NS(C)(=O)=O)C[C@H]2C(=O)N3)cc1	-9%	?	0%	2
CC(C)CNc1ccc2nnc(-c3ccc(F)cn3)n2n1	3%[87.6 µM]	32µM*	-1%[87.6 µM]	-7
CCOC(=O)N1CCC(N[C@@H]2CC[C@@H]2NC(=O)c2ccccn2)CC1	-9%	?	-16%	7
O=C(NCc1cccnc1)c1nc(-c2ccc(Cl)nc2)c2ccccn12	-13%	89µM*	20%	-12
COc1ccccc1-c1nc(C(=O)NCc2ccc(F)cc2)n2ccccc12	-1%	79µM*	18%	-18
CC(C)c1cc(CN(C)Cc2cn[nH]c2-c2ccc(F)cc2)no1	-26%	28µM*	6%	1
CCN(CC)c1cc(CCC(=O)NCCN(C)C2CCCCC2)ccn1	-26%	28µM*	?	-7
COc1cc(F)ccc1-c1ccnc2nc(C3CCCO3)nn12 (centres undefined)	6%	28µM*	8%	-8
CN(C)c1nc2c(c(=O)[nH]1)CCN(Cc1ccc(F)c(F)c1)CC2	-4%	i	1%	17
CCCCNC(=O)Cc1csc2nc(C)c(-c3cc(C)n(-c4ccc(C)cc4C)n3)c(=O)n12	-18%	?	-7%	2
CCn1ccc2c(CN3CCC4(CCCN(CCOC)C4=O)C3)cccc21 (centres undefined)	-9%	28µM*	9%	0
CCOc1ccc(NC(=O)CC2CCCN(c3cnn(CC4CC4)c(=O)c3)C2)cc1 (centres undefined)	-1%	i	1%	18
COc1ccc(NC(=O)c2ccnc(-c3nnc4ccc(Nc5ccccc5)nn34)c2)cn1	-12%[87.6 µM]	32µM*	-17%[87.6 µM]	-11
Cc1[nH]c(/C=C2\C(=O)Nc3ccc(S(=O)(=O)N(C)c4cccc(Cl)c4)cc32)c(C)c1C(=O)N1CCN(C)CC1	-30%	/	/	15
O=C(CCS(=O)(=O)c1nc(-c2cccs2)cc(C(F)(F)F)n1)Nc1ccc(F)c(Cl)c1	?	?	?	-11
C=CCNC(=O)c1nc(Cc2c[nH]c3ccccc23)no1	/	i	/	/
Cc1cccc(CC(=O)N2CCCn3cc(-c4cccc(C#N)c4)nc32)c1	9%	?	16%	2
O=C(NCc1ccc(N2CCOCC2)cc1)c1cccnc1N1CC2CC(C1)[C@H]1CCCC(=O)N1C2 (some centres undefined)	12%	?	?	-1
O=C(N[C@H]1CCN2C(=O)c3cc(-c4cccs4)ccc3NC(=O)[C@H]12)C1CCCC1	-2%[87.6 µM]	40µM*	-4%[87.6 µM]	-5
COC(=O)[C@@H]1Cc2ncn(Cc3ccc(OC)cc3)c2CN1S(=O)(=O)c1cccc2c(N(C)C)cccc12	-2%	18µM*	-7%	22
Cc1ccc(-c2cc(N3CCCN(C(=O)c4cccc(N(C)C)c4)CC3)n[nH]2)cc1C	18µM*	?	-27%	-10
COc1ncccc1-c1cnc2[nH]cc(CC(=O)Nc3ccccn3)c2c1	-23%[87.6 µM]	35µM*	67%[87.6 µM]	-16
COC(=O)C1=C(C)N=C2SC=C(CC(=O)N3CCCC3)N2C1c1cccc(OC)c1OC (centres undefined)	-9%	?	17%	4
Cc1nc(CC2CCN(c3nccc(-c4cccnc4)n3)CC2)no1	-3%	22µM*	1%	-7
CCCOc1ccc(C2=NC(c3ccncc3)=Nc3ccc(C)cc3N2)cc1	-7%	i	-7%	-10

Compound activity from PubChem BioAssay.
